Results published in PubChem BioAssay AID905 (National Center for Advancing Translational Sciences (NCATS), 2007).
This is one part of the list. Records with an inconclusive call do not appear. The source made the active and inactive calls. The call rests on the fitted dose curve; in most records, active means well fitted curve in the direction sought with a large enough effect; inconclusive means small, poorly fitted or top-dose-only effect, or another doubt; inactive means no such curve, though single readings can be large or run the other way.

Experiment: Cell Viability - CRE-beta lactamase CHO cell - 24 hr assay
Conditions: CRE-bla CHO viability, ATP luminescence; series mostly up to 46.1 µM
Text: NIH Molecular Libraries Screening Centers Network [MLSCN] NIH Chemical Genomics Center [NCGC] National Institutes of Environmental Health Sciences [NIEHS] National Toxicology Program [NTP] MLSCN Grant: 1X01MH079867-01 Assay Provider: Marshall W. Nirenberg, U.S. National Heart, Lung and Blood Institute NCGC Assay Overview: We have developed a 1536-well cell-based assay for quantitative high throughput screening (qHTS) against a number of cell lines to determine in vitro cytotoxicity of small molecules. This particular assay uses CRE-bla CHO cell line from Invitrogen.
NCGC Assay Protocol Summary: The CellTiter-Glo luminescent cell viability assay (Promega) is a homogeneous method to measure the number of viable cells in culture. The end point readout of this assay is based on quantitation of intracellular ATP, an indicator of metabolic activity, using the luciferase reaction. Luciferase catalyzes the oxidation of beetle Luciferin to oxyluciferin and light in the presence of ATP. The luminescent signal is proportional to amount of ATP present. Using the CellTiter-Glo luminescent cell viability assay, the amount of cellular ATP was measured in the CRE-bla CHO cell line with complete culture medium following compound treatment for 24 hours. The assay was performed in opaque white Kalypsys 1536-well plates. In the screen, tamoxifen was used as positive control. The selected compounds were measured for their ability to cause acute toxicity in the cell line, as reflected by a decrease in intracellular ATP levels, in a concentration-dependent manner. Data were normalized to the controls for basal activity (DMSO only) and 100% inhibition (100 uM tamoxifen). AC50 values were determined from concentration-response data modeled with the standard Hill equation. NCGC Assay Protocol Summary 1. Reagent; 5 uL; 2000 CHO cells/well 2. Time; overnight; 37 C incubation 3. Compounds; 23 nL; 5.9 nM to 46 uM 4. Controls; 23 nL; Tamoxifen 4.5 nM to 92 uM 5. Time; 24 hr; 37 C incubation 6. Reagent; 5 uL; CellTiter Glo reagent 7. Time; 20 min; Room Temperature 8. Detection; Luminescence; Viewlux plate reader Keywords: cell viability, cytotoxicity, CHO cell line, luminescence, MLSMR, MLSCN, NIH Roadmap, qHTS, NCGC

SMILES | outcome
Cc1nn(-c2ccccc2)c2sc(C(=O)N(Cc3ccco3)C(C)C(=O)NC(C)(C)C)cc12 (stereo not given) | inactive
CC1CCc2sc3nc(N4CCN(CCO)CC4)n4ncnc4c3c2C1 (stereo not given) | inactive
CCc1nc(Nc2ccc3nccnc3c2)c2oc3ccccc3c2n1 | inactive
COc1ccc(CCNC(=O)CSc2nc(C)nc3c2oc2ccccc23)cc1OC | inactive
Cc1nc(SCC(=O)Nc2cc(C)on2)c2c3c(sc2n1)CCCC3 | inactive
